Tm shift data for 16 compounds are collected here from PubChem BioAssay AID382 (SGCOxCompounds, 2006).

SMILES strings stand for the structures. Calls of active or inactive are those of the source. No rule for the calls is given here.

In one assay the target is Dual specificity protein kinase CLK1 (Homo sapiens) (UniProt P49759). Put plainly: ligand-induced CLK1 melting temperature shift – biophysical, recombinant human kinase, DSF (AID 382). Particulars: Recombinant CLK1, thermal shift (DSF), at 10 µM, protein 1.7 µM, buffer 10 mM HEPES, pH 7.5, NaCl 150 mM, with 50 µM L-Arg/L-Glu (1:1), hits give high values.
Dual specificity protein kinase CLK1 (Homo sapiens), sequence (P49759 whole entry, looked up): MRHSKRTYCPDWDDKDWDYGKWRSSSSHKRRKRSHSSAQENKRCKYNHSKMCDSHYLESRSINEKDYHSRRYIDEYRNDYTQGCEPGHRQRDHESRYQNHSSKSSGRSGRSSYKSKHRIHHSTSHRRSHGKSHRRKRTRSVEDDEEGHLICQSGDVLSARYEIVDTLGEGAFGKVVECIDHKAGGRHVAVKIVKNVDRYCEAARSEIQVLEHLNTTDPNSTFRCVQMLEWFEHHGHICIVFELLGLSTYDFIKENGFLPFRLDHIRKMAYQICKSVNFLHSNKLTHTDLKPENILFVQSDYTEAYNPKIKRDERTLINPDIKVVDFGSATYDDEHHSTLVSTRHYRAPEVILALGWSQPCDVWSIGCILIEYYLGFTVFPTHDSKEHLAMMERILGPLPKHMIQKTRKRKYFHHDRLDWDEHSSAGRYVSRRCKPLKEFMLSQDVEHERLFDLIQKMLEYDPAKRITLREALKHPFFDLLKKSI
With `COc1ccc(Nc2nc(N)c(C(=O)c3ccc(Cl)cc3)s2)cc1`, the Tm shift is 4.4 Celsius (active).
As to `COc1ccc(Nc2nc(N)c(C(=O)c3ccc(OC)cc3)s2)cc1`, the Tm shift is 4.5 Celsius (active).
On to `COc1ccc(C(=O)c2sc(Nc3cccc(C(F)(F)F)c3)nc2N)cc1`, for which the Tm shift is 3.7 Celsius (active).

The assay is the same for the next values; noted with them: Recombinant CLK1, thermal shift (DSF), at 10 µM, protein 2 µM, buffer 10 mM HEPES, NaCl 150 mM, hits give high values.
As for `O=Nc1c(-c2c(O)[nH]c3ccc(S(O)(O)O)cc23)[nH]c2ccccc12`, the Tm shift is 3.64 Celsius (active).
Same read-out and setting: the figure for `NCCCn1cc(C2=C(c3c[nH]c4ccccc34)C(=O)NC2=O)c2ccccc21` is 8.48 Celsius (active); for `CC(C)C(CO)Nc1nc(Nc2cccc(Cl)c2)c2ncn(C(C)C)c2n1` (stereo unspecified) it is 6.23 Celsius (active).
On the same count and under the same terms, the figure for `COc1cc2ncnc(Nc3cccc(O)c3)c2cc1OC` is 4.15 Celsius (active).
Turning to `COc1cc(O)c2c(c1)oc(=O)c1c3cc(O)c(O)cc3oc21`, the Tm shift was 3.2 Celsius (active).
Same read-out and setting: the figure for `O=C1C(=O)C(c2ccc(O)cc2)Oc2cc(O)cc(O)c21` (stereo unspecified) is 4.8 Celsius (active); for `N=C(N)SCCCn1cc(C2=C(c3c[nH]c4ccccc34)C(=O)NC2=O)c2ccccc21` it is 10.3 Celsius (active); for `O=C1C(=O)C(c2cc(O)c(O)c(O)c2)Oc2cc(O)cc(O)c21` (stereo unspecified) it is 6.4 Celsius (active).
Regarding `O=C1NC(=O)C(c2c[nH]c3ccccc23)=C1c1c[nH]c2ccccc12`, the Tm shift is 4.13 Celsius (active).
Take `COc1cc(C2Oc3cc(O)cc(O)c3C(=O)C2=O)ccc1O` (stereo unspecified): the Tm shift was 6.14 Celsius (active).
`O=C1C(=O)C(c2cccc(O)c2)Oc2ccccc21` (stereo unspecified): the Tm shift was 3.88 Celsius (active).
Consider `O=Nc1c(-c2c(O)[nH]c3ccc(I)cc23)[nH]c2ccccc12`, for which the Tm shift was 5.14 Celsius (active).
Consider `O=c1c(O)c(-c2ccc(O)cc2)oc2cc(O)cc(O)c12`, for which the Tm shift is 5.97 Celsius (active).
